TLR4 MyD88 comp = TLR4-MyD88 interaction inhibition in cells. O00206+Q99836. HeLa CL3-4 TLR4/MyD88 BLA complementation, FRET ratio. inhibition, % at 8.4 µM. 0.18% of 200,000 active. AID 861; in the data active = inhibition above about 25%;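 note: 0% = vehicle and 100% = reference inhibitor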
TLR9-MyD88 inh = blocks human TLR9 binding to MyD88; Q9NR96+Q99836; CHO BLA complementation TLR9-MyD88, CCF4 FRET ratio; inhibition, % at 4.98 µM; 0.21% of 340,000 active; AID 504734;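 active = inhibition above the mean over all tested compounds plus 3 SD, cut at about 21% in these data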;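 note: 0% = DMSO only wells and 100% = clavulanate BLA inhibitor control wells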
Myeloid diff MLP = compounds promoting myeloid differentiation | 1% of 360,000 active | ER-HoxA9 myeloid progenitors, lysozyme-GFP differentiation, flow cytometry | calls only at 10 µM | AID 624256;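 active = normalized GFP-positive differentiation at or above the plate's own cutoff, the solvent-only control mean plus 3 SD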;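 note: cells exposed to compound for four days before flow analysis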
NOD2 RIPK2 PPI = inhibitors of human NOD2-RIPK2 interaction; O43353; CHO BLA complementation NOD2-RIPK2, CCF4 ratio; inhibition, % at 4.98 µM; 0.38% of 360,000 active; in the data active = inhibition above about 21%;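 note: 0% = vehicle only and 100% = reference blocker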
Target sequence (O43353 whole entry, looked up): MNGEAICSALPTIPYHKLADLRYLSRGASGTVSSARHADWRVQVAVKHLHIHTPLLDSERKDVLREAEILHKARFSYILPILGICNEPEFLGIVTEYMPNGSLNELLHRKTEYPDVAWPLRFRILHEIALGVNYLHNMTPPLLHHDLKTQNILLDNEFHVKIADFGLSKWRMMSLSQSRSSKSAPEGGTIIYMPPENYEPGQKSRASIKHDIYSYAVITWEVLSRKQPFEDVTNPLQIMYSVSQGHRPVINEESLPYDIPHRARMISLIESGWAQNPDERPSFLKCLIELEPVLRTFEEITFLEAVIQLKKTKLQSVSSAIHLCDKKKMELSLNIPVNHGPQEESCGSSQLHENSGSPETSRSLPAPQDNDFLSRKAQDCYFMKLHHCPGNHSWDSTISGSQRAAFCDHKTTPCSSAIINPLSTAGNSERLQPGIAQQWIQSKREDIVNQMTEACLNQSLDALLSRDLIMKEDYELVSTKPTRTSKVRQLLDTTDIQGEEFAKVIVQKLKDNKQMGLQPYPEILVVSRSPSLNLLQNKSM
Myeloid diff = promotes myeloid progenitor differentiation | 2% of 2,300 active | ER-HoxA9 myeloid progenitors, GFP/Mac1 double-positive flow | shares compounds with Myeloid diff MLP | calls only;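 active = share of green or green-and-red cells above 9 and 9% in run 1 or 4 and 3% in run 2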
GFP autofluor = flagged as fluorescent in myeloid differentiation counter-screen; shares compounds with Myeloid diff MLP; ER-HoxA9 myeloid progenitors, no estrogen, GFP autofluorescence flow cytometry; vehicle wells 0%, positive control 100%; fluorescence response, % (no concentration beside the values); 7.4% of 2,300 active; AID 651707;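 active = over 5% cells positive for green fluorescent reporter, or over 2% positive for both it and APC stain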;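 note: range taken on the double positive population between DMSO and positive control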
The depositor's hits bear a star; i = inactive; · = no result shown; + = active, no number. Hits are enriched below; roughly 1.5% of the tested compounds scored in any of these assays.

SMILES	TLR4 MyD88 comp	TLR9-MyD88 inh	Myeloid diff MLP	NOD2 RIPK2 PPI	Myeloid diff	GFP autofluor
CCOc1ccc(C(C)=O)cc1CC(C(N)=O)C(N)=O	5	5	+	11	i	0
Cc1ccccc1-n1nc(C(=O)c2cccs2)cc(-c2nc3ccccc3[nH]2)c1=N	4	7	i	-8	·	·
O=C(CN1CCN(c2ccc(F)cc2)CC1)Nc1cc(C(F)(F)F)ccc1Cl	-3	0	i	-2	i	1
CN1/C(=C\C(=O)c2cccc(S(=O)(=O)N3CCCCC3)c2)C(C)(C)c2ccccc21	10	-3	i	4	·	·
O=[N+]([O-])c1ccc(SNc2ccccc2)c([N+](=O)[O-])c1	·	-2	i	1	·	·
CC1=Nc2ccccc2/C1=C/c1sc(=N)n(-c2nccs2)c1O	13	2	i	13	i	47*
O=C(Nc1ccc2nc(C3CC3)n(Cc3ccc(F)cc3)c(=O)c2c1)c1ccco1	7	-4	+	8	i	0
COc1ccccc1CNc1nc(NCc2ccc(C(C)C)cc2)c2sccc2n1	·	·	i	-5	i	0
Cc1ccc(-n2c(O)c(C=Nc3ccccc3-c3n[nH]c(=S)[nH]c3=O)c3ccccc3c2=O)cc1C	7	3	i	-2	i	0
CCOC(=O)[C@]12CCC=C1N(Cc1ccc(Cl)cc1Cl)C(=O)[C@H](CC(=O)N1CCOCC1)C2	·	·	i	2	·	·
COC(=O)c1ccc2nc(-c3ccco3)c(Cc3ccccc3)n2c1	·	·	i	4	·	·
CCN1C(=S)SC(=O)C1=C1C=C(C)N(CCO)C(C)=C1	2	-12	i	9	i	0
COc1cc(OC)c(-c2c3cc(O)c(=O)cc-3oc3cc(O)c(O)cc23)cc1OC	11	9	+	16	i	99*
C[C@H]1CN([C@@H](C)CO)S(=O)(=O)c2ccc(Br)cc2O[C@@H]1CN(C)Cc1cccc(F)c1	·	-3	i	-1	·	·
O=C(NC1CCCCC1)C(c1ccco1)N(Cc1ccco1)C(=O)c1ccco1 (stereo not given)	-4	1	i	-6	i	0
CC(=O)n1cc(CO)c2ccccc21	·	-22	i	8	·	·
COc1ccc(NC(=O)c2ccco2)cc1NC(=O)c1ccco1	-13	-8	i	-4	i	0
O=c1c2c([nH]n1-c1ccccc1)C[C@@H](C1CCCCC1)O[C@H]2c1ccc(F)cc1	·	·	i	-11	·	·
CC(=O)N1c2ccc(S(=O)(=O)NCc3ccco3)cc2CC1C (stereo not given)	·	0	+	5	i	2
C#CCN(C[C@@H]1[C@@H](OC(=O)Nc2cccs2)[C@@H](OC(=O)Nc2cccs2)Cn2c(=O)n(CCCCCC)c(=O)n21)S(=O)(=O)c1ccc(C)cc1	·	-5	i	8	·	·
CCCCNC(=O)C1(C)CCCCCN1Cc1cccc2c(OC)cc(C(=O)OCC)cc12 (stereo not given)	·	·	i	-7	·	·
COc1ccc(S(=O)(=O)N(C)C[C@@H]2OCCCC[C@@H](C)Oc3ccc(NS(=O)(=O)c4cccs4)cc3C(=O)N([C@H](C)CO)C[C@@H]2C)cc1	·	-1	i	-9	·	·
C=CCN1C(=O)/C(=C2/Sc3ccc(OC)cc3N2C)SC1=Nc1cccc(O)c1	17	-9	i	2	i	0
O=C(COC(=O)c1cccc(S(=O)(=O)NCc2ccccc2)c1)NC1CC1	·	8	i	-2	·	·
CN1CCN(c2cc(=O)n(Cc3ccc(F)cc3)c(=O)[nH]2)CC1	5	-2	i	-2	·	·
SMILES	TLR4 MyD88 comp	TLR9-MyD88 inh	Myeloid diff MLP	NOD2 RIPK2 PPI	Myeloid diff	GFP autofluor
O=S(=O)(c1ccc(Cl)cc1)N1CCN(Cc2c[nH]c3ccccc23)CC1	7	-16	i	9	i	0
CCC(C)NC(=S)Nc1ccc2nc(N3CCN(CC)CC3)cc(C)c2c1 (stereo not given)	4	5	+	6	i	0
COc1ccc(C2=NN(C(=O)c3ccco3)C(c3ccco3)C2)cc1OC (stereo not given)	·	6	i	-3	·	·
Nc1ccc(C2=Nc3cccc4cccc(c34)N2)cc1	1	-2	i	-3	·	·
O=C(c1cccc(F)c1F)N1CCCc2ccccc21	·	6	i	3	·	·
COc1ccc(C(=O)NC(=S)Nc2ccc(S(=O)(=O)Nc3cc(OC)nc(OC)n3)cc2)cc1	·	2	+	-13	i	0
COc1ccc(Cc2nnc(SC)n2-c2ccc(F)cc2)cc1OC	·	·	i	5	·	·
COc1cccc(-c2csc(NC(=O)Oc3ccccc3)n2)c1	-10	6	i	-1	i	0
O=c1[nH]c(=S)n2c(c1-c1ccccc1)OC(CBr)C2 (stereo not given)	·	-12	+	-2	i	4
COc1cccc(C(=O)NCCS(=O)(=O)N2CCN(c3ccccc3)CC2)c1OC	·	7	i	8	·	·
C=CCC[C@H](CCCCC)OC(=O)/C=C/[C@@H](O)[C@H](O)C[C@H](O)CC=C	·	·	i	-11	·	·
COC(=O)[C@@]1(C(C)C)N=C(c2cc(OC)c(OC)c(OC)c2)[C@]2(O1)C(=O)Nc1ccccc12	·	·	i	-5	·	·
Cc1ccc(S(=O)(=O)N2CCN(c3nc(-c4cccs4)nc4ccccc34)CC2)cc1	·	·	i	5	·	·
NNC(=O)c1ccc(COc2ccc3ccccc3c2)o1	·	1	+	-3	i	0
CC(C)(C)c1ccc(C(=O)N2[C@H](COCc3ccccc3)C=CS2(=O)=O)cc1	·	·	i	7	·	·
CCC(/C=C1\Sc2ccc(OC)cc2N1CC)=C\c1sc2ccc(OC)cc2[n+]1CCCS(=O)(=O)[O-]	2	2	i	-9	·	·
O=C(NCc1cccs1)C1C(=O)Nc2ccccc2C(=O)N1C1CCCC1 (stereo not given)	·	·	i	-3	·	·
COc1cc2c(cc1OC)C(=Cc1ccc(N(C)C)cc1)C=C2	·	-4	i	-7	·	·
Nc1ccc(Sc2nnnn2-c2ccccc2)c(Cl)c1	-5	-10	i	-5	·	·
O=S1(=O)N[C@@H](Cc2ccccc2)COc2cccc(N3CCN(Cc4ccccc4F)CC3)c21	·	·	i	5	·	·
C[C@H](NC(=O)[C@@H]1CCCN1C(=O)[C@@H]1CCCN1C(=O)c1cccc(Cl)c1)c1ccccc1	·	·	i	1	·	·
Cc1csc(-c2cc(C(=O)NCc3cc(C(F)(F)F)cc(C(F)(F)F)c3)n[nH]2)c1	·	·	+	-8	i	4
CCC(CO)n1c(SCc2cc(=O)oc3cc(C)ccc23)nc2ccccc2c1=O (stereo not given)	-7	-3	i	1	+	1
